# PubChem BioAssay AID488893 (Broad Institute, 2010)
# Measured potencies and affinities stand elsewhere. Active and inactive are the calls of the source.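 How the source made its calls: active means falling signal whose fitted half-maximal dose is at most ten times the top valid tested dose; inconclusive means flat curve with 30 to 70% inhibition, or poor fit; inactive means the rest, including changes in the wrong direction.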
# Test: Candida albicans growth inhibition, compound alone, dose response, counter-screen for antifungal drug resistance project, CaCi-2 strain, Alamar Blue, dry powder, set 2 (AID 488893)
# Conditions: C. albicans CaCi-2 (fluconazole-resistant clinical isolate) growth, Alamar Blue fluorescence, 48 h; series mostly up to 26 µM
row,Structure (SMILES),outcome
1,O=C(Nc1ccc(Cl)cc1)N1CCN(c2ccnc3cc(Cl)ccc23)CC1,inactive
2,COc1ccnc(N2CCN(C(=O)c3ccc(Cl)cc3)CC2)c1,inactive
3,O=C(c1cccc(Cl)c1)N1CCN(c2ccnc3cc(Cl)ccc23)CC1,inactive
4,Cc1cc(N2CCN(C(=O)c3ccc(Cl)cc3)CC2)c2ccc(F)cc2n1,inactive
5,O=C(c1ccc(Cl)cc1)N1CCN(c2ncnc3nc[nH]c23)CC1,inactive
6,O=C(C1CCCC1)N1CCN(c2ccnc3cc(Cl)ccc23)CC1,inactive
7,O=C(c1ccc(Cl)nc1)N1CCN(c2ccnc3cc(Cl)ccc23)CC1,inactive
8,O=C(c1ccc(Cl)cc1)N1CCN(c2ccnc3ccccc23)CC1,inactive
9,O=C(c1ccc(Cl)cc1)N1CCNCC1,inactive
10,CC(C)CC(=O)N1CCN(c2ccnc3cc(Cl)ccc23)CC1,inactive
11,O=C(C1CCC1)N1CCN(c2ccnc3cc(Cl)ccc23)CC1,inactive
12,O=C(c1ccc(Cl)cc1)N1CCN(c2ccnc3ccc(Cl)cc23)CC1,inactive
13,COc1ccc2c(N3CCN(C(=O)c4ccc(Cl)cc4)CC3)ccnc2c1,inactive
14,O=C(c1ccc(Cl)cc1)N1CCN(c2ccnc3cc(Cl)ccc23)CC1,inactive
15,Clc1ccc2c(N3CCNCC3)ccnc2c1,inactive
16,O=C(c1ccc(Cl)cc1)C1CCN(c2ccnc3cc(Cl)ccc23)CC1,inactive
17,CC1CN(c2ccnc3cc(Cl)ccc23)CCN1C(=O)c1ccc(Cl)cc1 (centres undefined),inactive
18,O=C(c1ccc(Cl)cc1)N1CCN(c2ncnc3ccccc23)CC1,inactive
19,CC(C)C(=O)N1CCN(c2ccnc3cc(Cl)ccc23)CC1,inactive
